Reference: PubChem BioAssay

biological target: Concanavalin-A (Canavalia ensiformis) (UniProt P02866); assay: compounds binding concanavalin A lectin – biochemical, small-molecule microarray, Alexa647 label, 635 nm, artefact control for SMM control protein annotation, primary screen (AID 1127); conditions: ConA-A647 binding fluorescence, higher = more signal;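 also: z combines 667 nm emission intensity with signal-to-noise across three replicate slides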
Sequence (P02866 whole entry, looked up): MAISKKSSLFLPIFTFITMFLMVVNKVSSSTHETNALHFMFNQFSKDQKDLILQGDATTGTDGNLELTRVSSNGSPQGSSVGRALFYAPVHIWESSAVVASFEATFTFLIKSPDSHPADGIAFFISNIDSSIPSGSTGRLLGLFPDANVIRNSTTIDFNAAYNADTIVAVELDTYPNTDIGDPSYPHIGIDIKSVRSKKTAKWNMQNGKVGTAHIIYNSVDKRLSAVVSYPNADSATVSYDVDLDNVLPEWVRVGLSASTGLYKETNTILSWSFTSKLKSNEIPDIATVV

| Compound | composite z-score |
| --- | --- |
| COC(=O)[C@@]1(Cc2ccc(OC)cc2)[C@H]2c3cc(C(=O)N4CCCC4)n(Cc4ccsc4Br)c3C[C@H]2CN1C(=O)c1ccccc1 | 0.496 |
| CCOC(=O)C[C@H]1[C@H](OC(=O)Cc2ccc3c(c2)OCO3)[C@@H](NC(=O)c2ccc(-c3ccccc3)cc2)c2cc(OCCCO)ccc2N1C(=O)c1ccc2ccccc2n1 | 0.643 |
| COC(=O)[C@@]1(Cc2ccc(F)cc2)[C@H]2c3cc(C(=O)N(C)C)n(CC4CC4)c3C[C@H]2CN1C(=O)c1ccccc1 | 1.1 |
| CCCCC(=C=CC[C@@H](O)c1ccccc1OCCO)CCO | -0.382 |
| COc1ccc([Si](C)(C)[C@@H]2[C@@H](CCO)O[C@]3(C(=O)N(Cc4ccc(N5C(=O)COc6ccccc65)cc4)c4ccccc43)[C@H]2C)cc1 | 1.07 |
| CC1CC/C=C\[C@H]2OC34C=CCN(Cn5nnc6ccccc65)C(=O)[C@H]3N(C(CO)C(C)C)C(=O)[C@@H]4C2C(=O)O1 (stereo partly specified) | -0.43 |
| CCCCN1CC=CC23O[C@@H]4/C=C\CCC(C)OC(=O)C4[C@H]2C(=O)N(CCCCCO)[C@@H]3C1=O (stereo partly specified) | -1.09 |
| O=C1C[C@]2(c3ccc([N+](=O)[O-])cc3)C(=O)N(CCN3CCOCC3)c3cc(CO)ccc3[C@H]2N1C1CCCCC1 | -0.172 |
| O=C(O)[C@@]1(CCS(=O)(=O)c2ccccc2)COC(c2ccc(OCCCO)cc2)=N1 | -0.0647 |
| COc1ccc(C(O)C2C=CC3C(=O)N(c4ccccc4)C(=O)C3N2Nc2ccc(C(C)C)cc2)cc1OCc1ccccc1 (stereo unspecified) | 1.12 |
| CC(C)C(=C=CC[C@@H](O)c1ccccc1OCCO)CCO | 0.542 |
| CN(C)C(=O)[C@]1(Cc2ccccc2CN=[N+]=[N-])N=C(c2ccc(OCCCO)cc2)O[C@@H]1c1ccccc1CN=[N+]=[N-] | 0.758 |
| COc1ccc(C(=O)Nc2cccc(CN3C(=O)[C@]4(O[C@H](CCO)[C@@H]([Si](C)(C)c5ccc(OC)cc5)[C@@H]4C)c4ccccc43)c2)cc1 | 1.13 |
| CCCCCC1=C2CNC(CCC)(C(=O)OC)C=C2C(C)C1=O (stereo unspecified) | 0.236 |
| CCOC(=O)C[C@H]1[C@H](OC(=O)c2cc3ccccc3oc2=O)[C@@H](NC(=O)Cc2ccc(OC)cc2)c2cc(OCCCO)ccc2N1C(=O)c1ccccc1 | -0.256 |
| COc1ccc([C@H]2C[C@H]3C(Br)=C[C@@H]2C(=O)[C@]32CO2)cc1 | 0.125 |
| CCOC(=O)C1=CCC(c2ccccc2)N(S(=O)(=O)CC[Si](C)(C)C)C1 (stereo unspecified) | -0.0238 |
| O=C1NCC(=O)N2[C@@H]1C[C@@H](C(=O)O)[C@H]2c1cccc(OCCO)c1 | 0.945 |

| Compound | composite z-score |
| --- | --- |
| COCCOC(=O)N1C(=O)[C@@]2(c3cc(C#CC4=CCCCC4)ccc31)[C@H](C(=O)N1CCc3cc(OC)c(OC)cc3C1)[C@H]1C(=O)O[C@H](c3ccccc3)[C@H](c3ccccc3)N1[C@@H]2c1ccc(OCCO)cc1 | 1.14 |
| O=C(NCC(F)(F)F)[C@@H]1c2ccccc2C(=O)N(C2CCCCC2)[C@H]1c1ccc(CO)cc1 | 1.11 |
| CC(C)OC(=O)C=C1C[C@@H](c2ccccc2C(F)(F)F)O[C@@H](c2ccccc2C(F)(F)F)O1 | 0.257 |
| COc1ccc([Si](C)(C)[C@H]2[C@H](CC(=O)N3Cc4ccccc4C[C@H]3CO)O[C@@]3(C(=O)N(Cc4ccc(N5CCC5=O)cc4)c4ccccc43)[C@@H]2C)cc1 | 1.13 |
| C=CCC(OC(C)=O)[C@@H]1[C@@H](N(Cc2cccc3ccccc23)C(=O)c2ccc(-c3ccccc3)cc2)c2cc(OCCCO)ccc2N1C(=O)Cc1ccc(OC)cc1 (stereo partly specified) | 0.0866 |
| COc1ccc(CCNC(=O)[C@@H]2c3ccccc3C(=O)N(C3Cc4ccccc4C3)[C@H]2c2ccc(CO)cc2)cc1 | 0.542 |
| C=CCNC(=O)[C@H]1[C@@H]2C(=O)O[C@@H](c3ccccc3)[C@@H](c3ccccc3)N2[C@@H](c2ccc(O)cc2)[C@]12C(=O)N(C(=O)OCCOC)c1ccc(C#CCNC(N)=O)cc12 | 0.932 |
| C=CCC(OC(C)=O)[C@@H]1[C@@H](N(Cc2ccc(-c3cccc(C(F)(F)F)c3)o2)C(=O)Cc2ccc(F)cc2)c2cc(OCCCO)ccc2N1C(=O)Cc1ccc(OC)cc1 (stereo partly specified) | -1.29 |
| Cc1ccc(S[C@]2(C(=O)NCC(F)(F)F)CC(=O)N(C(C)C)[C@@H]2c2ccc(CO)cc2I)cc1 | -0.967 |
| O=C1NC(=O)C2C1C=CC(C(O)c1ccccc1)N2Nc1ccc(Cl)cc1Cl (stereo unspecified) | 1.1 |
| COc1ccc([Si](C)(C)[C@H]2[C@H](CCO)O[C@@]3(C(=O)N(C)c4c(Br)cc(C)cc43)[C@@H]2C)cc1 | 1.07 |
| CN1C(=O)C2C=CC(C(O)c3ccc(-c4ccccc4)s3)N(N(c3ccccc3)c3ccccc3)C2C1=O (stereo unspecified) | 1.08 |
| COc1ccc(CCNC(=O)[C@@]2(Sc3ccc(C)cc3)CC(=O)N(C3CCCCC3)[C@@H]2c2ccc(CO)cc2I)cc1 | 0.977 |
| C=CCNC(=O)[C@H]1[C@@H]2C(=O)O[C@@H](c3ccccc3)[C@@H](c3ccccc3)N2[C@@H](c2ccccc2OCCO)[C@]12C(=O)Nc1ccc(C#CC3=CCCCC3)cc12 | 1.02 |
| C[N+](C)(C)CCCC[C@@H]1NC(=O)[C@@H]2C[C@H](C(=O)NCCCCCN)[C@H](c3cccc(OCCO)c3)N2C1=O | 0.929 |
| C=C/C=C/[C@H]1C(=C)CN([C@@H](Cc2ccccc2)C(=O)OC)[C@@H]1[C@H](O)Cc1ccccc1 | -0.243 |
| CN1C(=O)C2C=CC(C(O)c3ccc(I)cc3)N(N3CCCCC3)C2C1=O (stereo unspecified) | 1.15 |
| O=C1[C@H]2C=C(Br)[C@H](C[C@@H]2c2ccccc2)[C@@]12CO2 | -0.0479 |
